Experimental data: PubChem BioAssay (NCI)
Compounds without any hit were thinned out: in the full panel of roughly 83,000, 20% have a hit.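 96-well plates, one dose, 48 hours. Percent growth reported; active if below 10.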 The source made the active and inactive calls.

tested on: MCF7 breast; assay: NCI-60 one-dose screen, 48 h (100 = growth as untreated, 0 = no growth, -100 = all killed); settings: 10 µM unless noted

Row | Structure (SMILES) | growth
1 | COc1ccc(C2CC(c3ccc(OC)cc3OC)=NN2c2ccc(S(N)(=O)=O)cc2)cc1 (stereo not given) | 86% (inactive)
2 | c1ccc(-c2nnc(-c3ccccn3)s2)nc1 | 28.6% (inactive)
3 | Clc1cc2c(nn1)Nc1ccccc1S2 | 85.3% (inactive)
4 | O=[N+]([O-])c1cc(S(=O)(=O)Oc2ccccc2)ccc1Cl | -64.3% (active)
5 | NC1=C(/C(N)=N/O)C(c2ccccc2)c2ccc3ccccc3c2O1 (stereo not given) | 9.02% (active)
6 | OCc1ncc(-c2ccccc2)s1 | 102% (inactive)

tested on: HCT-116 colon; assay: as above; settings: 10 µM unless noted

Row | Structure (SMILES) | growth
7 | O=C(NNC(=O)N1c2ccccc2C=Cc2ccccc21)c1ccc2ccccc2c1 | 103% (inactive)
8 | CCOC(=O)C1C(=O)C=C(c2ccc(OC)cc2)CC1c1sc(N(C)Cc2ccccc2)nc1Cl (stereo not given) | 71.9% (inactive)
9 | CCc1cnc(=S)n(-c2ccccc2)c1 | 93.5% (inactive)
10 | CCN(CC)c1ccc2[nH]c3c(C(N)=O)cc(=O)c(=O)c=3oc2c1 | -10.9% (active)
11 | CC1(C)C(=O)/C(=C\c2ccc(C(F)(F)F)cc2)C[C@]2(C)[C@H]3CC[C@@H]4[C@H]5[C@H](C(=O)/C=C/c6ccc(C(F)(F)F)cc6)CC[C@]5(CO)CC[C@@]4(C)[C@]3(C)CC[C@@H]12 | 82.6% (inactive)
12 | O=[N+]([O-])c1ccc(Sc2ncccn2)c([N+](=O)[O-])c1 | 37.5% (inactive)
13 | CC(C)(C)OC(=O)NC(CSCc1ccccc1)C(=O)ON1C(=O)CCC1=O (stereo not given) | 92.5% (inactive)
14 | C/C(=C\c1ccc(OCC(=O)O)c(Cl)c1Cl)[N+](=O)[O-] | 109% (inactive)
15 | CC(C)CC1NC(C)(C)CO1 (stereo not given) | 114% (inactive)
16 | CC(NNC(C)c1ccccc1)c1ccccc1 (stereo not given) | 107% (inactive)
17 | CC(C)(C)n1cc(-c2ccnc(NCCCNS(=O)(=O)c3ccc(C(F)(F)F)cc3)c2)c(-c2cccc(O)c2)n1 | 16.1% (inactive)
18 | CC(C)(C)n1cc(-c2ccnc(NCCCNS(=O)(=O)c3ccc(Br)cc3)c2)c(-c2cccc(O)c2)n1 | 22.6% (inactive)
19 | Cn1cc(-c2cnc3ccc(NC(=O)Nc4ccc(F)c(Br)c4)cc3n2)cn1 | 22% (inactive)
20 | CC(C)(C)c1[nH]nc2c1C(c1cc3ccccc3[nH]c1=O)Nc1cc(C(=O)Nc3ccc(Cl)cc3)ccc1N2 (stereo not given) | 45.6% (inactive)
21 | O=C([O][Sn]([O]C(=O)c1ccccn1)([c]1ccccc1)[c]1ccccc1)c1ccccn1 | 30.7% (inactive)
22 | CC(C)(C)N1CCC1C(N)=O (stereo not given) | 77.4% (inactive)
23 | CC(C)(C)n1cc(-c2ccnc(NCCCNS(=O)(=O)c3ccc(Cl)cc3)c2)c(-c2cccc(O)c2)n1 | 6.49% (active)
24 | O=C(Nc1ccc(NCCN2CCOCC2)nc1)c1ccc([N+](=O)[O-])cc1 | 97.2% (inactive)
25 | COc1cc(-c2ncn(/C=C\C(=O)OC(C)C)n2)cc(C(F)(F)F)c1 | 2.85% (active)
26 | O=C(NNC(=O)N1c2ccccc2C=Cc2ccccc21)c1ccccc1 | 103% (inactive)

Row | Structure (SMILES) | growth
27 | CC(C)(C)n1cc(-c2ccnc(NCCNS(=O)(=O)c3ccc(Cl)cc3)c2)c(-c2cccc(O)c2)n1 | 45.4% (inactive)
28 | Clc1ccccc1-c1nc2ccccc2[nH]1 | 78.6% (inactive)
29 | CC(C)(C)n1cc(-c2ccnc(NCCNS(=O)(=O)c3ccc(C(F)(F)F)cc3)c2)c(-c2cccc(O)c2)n1 | 29.5% (inactive)
30 | CC(=O)Oc1csc(N(C(C)=O)c2cc(C(=O)O)cc(C(=O)O)c2)n1 | 91.3% (inactive)
31 | COc1ccncc1S(=O)(=O)NC(=O)Nc1ccc(Cl)c(Cl)c1 | 91.7% (inactive)
32 | COc1ccc(-c2nc(/C=N/Nc3cc(C)nc4ccc(Cl)cc34)c(C)o2)cc1 | -86% (active)
33 | COc1ccc(C(=O)N2NC(=O)/C(=C/c3ccccc3F)N=C2c2ccccc2)cc1 | 102% (inactive)
34 | CCOC(=O)CC(=O)OC | 104% (inactive)
35 | CN1C=CN(Cc2ccc(-c3ccccn3)nc2)[CH-]1.CN1C=CN(Cc2ccc(-c3ccccn3)nc2)[CH-]1.[Au+3] | 1.98% (active)
36 | COc1cccc(/C=C2\Oc3cc(OCCCN4CCCC4)ccc3C2=O)c1OC | 83.7% (inactive)
37 | O=C1C(Cl)=C(Nc2ccccn2)C(=O)c2ccccc21 | 19.9% (inactive)
38 | Cc1ccc2[nH]c(=O)c3c(c2c1)Oc1ncn2nc(-c4ccco4)nc2c1C3c1ccc(Cl)cc1 (stereo not given) | 89.6% (inactive)
39 | COc1ccc(C2CC(c3ccc(OC)cc3OC)=NN2c2ccc(S(N)(=O)=O)cc2)cc1 (stereo not given) | 62.8% (inactive)
40 | c1ccc(-c2nnc(-c3ccccn3)s2)nc1 | 86.8% (inactive)
41 | Clc1cc2c(nn1)Nc1ccccc1S2 | 96.5% (inactive)
42 | O=[N+]([O-])c1cc(S(=O)(=O)Oc2ccccc2)ccc1Cl | -54.8% (active)
43 | COc1cc(/C=N\NC(=O)CN2CCN(c3cc4c(cc3F)c(=O)c(C(=O)N/N=C/c3cc(OC)c(OC)c(OC)c3)cn4C3CC3)CC2)cc(OC)c1OC | -32.5% (active)
44 | NC1=C(/C(N)=N/O)C(c2ccccc2)c2ccc3ccccc3c2O1 (stereo not given) | 6.57% (active)
45 | OCc1ncc(-c2ccccc2)s1 | 89.5% (inactive)
